This is an account of results in PubChem BioAssay AID588726 (The Scripps Research Institute Molecular Screening Center, 2011).

Out of some 360,000 compounds screened, about 8,200 (2.3%) were called active. No stated cut-off is given here; in the data, active means inhibition above about 27%; inactive means the rest. Only a selection was taken, and actives are over-represented in it overall.

This experiment deals with Fructose-bisphosphate aldolase (Mycobacterium tuberculosis (strain ATCC 25618 / H37Rv)) (UniProt P9WQA3). The experiment in a line: M. tuberculosis aldolase activity blockers – biochemical, fluorescence, strain H37Rv, primary screen (AID 588726).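 Further: 0% = vehicle and 100% = reference inhibitor.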 The note with it: purified M. tuberculosis FBA, fluorescence read-out, at 1 µM, stronger effect = higher value.
Fructose-bisphosphate aldolase (Mycobacterium tuberculosis (strain ATCC 25618 / H37Rv)), sequence (P9WQA3 whole entry, looked up): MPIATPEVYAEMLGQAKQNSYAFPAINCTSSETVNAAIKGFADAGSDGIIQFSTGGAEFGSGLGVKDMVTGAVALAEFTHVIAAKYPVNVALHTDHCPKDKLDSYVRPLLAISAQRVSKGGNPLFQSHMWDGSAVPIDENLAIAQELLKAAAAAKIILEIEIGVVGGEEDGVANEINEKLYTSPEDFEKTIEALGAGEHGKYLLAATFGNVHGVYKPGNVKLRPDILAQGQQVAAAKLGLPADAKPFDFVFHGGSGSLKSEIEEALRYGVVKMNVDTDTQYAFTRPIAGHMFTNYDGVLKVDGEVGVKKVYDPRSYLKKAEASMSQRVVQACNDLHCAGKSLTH
Turning to `Cc1noc(C)c1COC(=O)COc1ccc(-c2ccccc2)cc1`, the inhibition was -1.21% (inactive).
Then `C/C(=N\NC(=S)NC(C)C)c1ccc(C(C)(C)C)cc1`, with 2.12% (inactive); and `Cc1sc2nc(-c3ccccc3F)oc(=O)c2c1C`, with -0.79% (inactive); and `Cc1cc(C(=O)OC(C)C(=O)Nc2cccc(S(=O)(=O)N3CCOCC3)c2)c(C)o1` (stereo not given), with -3.62% (inactive).
Regarding `CSc1ccc(CN2CCC2(C)C(=O)Nc2ccc(C)c(O)c2)cc1` (stereo not given), the inhibition was -1.62% (inactive).
For `Cc1oc(C(N)=O)cc1COc1ccc(C(N)=O)cc1` the value was 3.54% (inactive); for `CC(C)CCNc1nc(N2CCCC2)c2c(c1C#N)CCN(C)C2`, 4.23% (inactive); for `COc1ccc(NC(=O)C2C3C=CC(C3)C2C(=O)NCc2ccccn2)c(OC)c1` (stereo not given), 3.99% (inactive).
`Nc1ccc2nn(-c3ccc(Cl)cc3)nc2c1`: the inhibition is 52.9% (active).
Then `CCC(C)N(C(=O)COC(=O)c1nc(Cl)ccc1Cl)C1CCS(=O)(=O)C1` (stereo not given), with 0.03% (inactive).
Then `c1ccc(-c2cn3c(n2)CCc2ccc4cccnc4c2-3)cc1`, with 6.65% (inactive).
Then `COc1ccc2c(c1)cc1n2CCN=C1NN`, with 41.9% (active); and `Clc1ccc(CSc2nnc([C@@H]3CCCN3)o2)cc1`, with 4.22% (inactive); and `CC1CCN(CC(=O)Nc2nccs2)CC1`, with -1.23% (inactive).
Consider `Cc1cc(OC(C)C(=O)NC2CC(C)(C)NC(C)(C)C2)c2c(C)cc(=O)oc2c1` (stereo not given), for which the inhibition is 154% (active).
Then `CCN1CCN(C(=O)c2cc3cc4ccc(OC)cc4nc3s2)CC1`, with 43.9% (active); and `CCN1CCN(C(=O)CN(C)S(=O)(=O)c2ccc(OC)cc2)CC1`, with -1.71% (inactive).
For the molecule `O=C(NCc1ccccc1)c1onc(CSc2ccncc2)c1C(=O)NCc1ccccc1`, the inhibition is 0.92% (inactive).
Then `O=c1oc2c(CN3CCCCC3)c(O)ccc2c2c1CCCCC2`, with 502% [above what the read-out allows, likely interference] (active); and `CC(C)CN(C(=O)CSc1ncnc2sccc12)C1CCS(=O)(=O)C1` (stereo not given), with 2.25% (inactive); and `CCOc1c2ccc(C(=O)NC3CCCc4ccccc43)cc2nn1CC` (stereo not given), with 42.8% (active).
As to `Cc1nn(C)c(Oc2ccccc2)c1CCNS(=O)(=O)c1ccc(F)cc1`, the inhibition was 28.7% (active).
Consider `CC(C)c1cc(NCc2ccccn2)n2c(nc3ccccc32)c1C#N`, for which the inhibition was 17.6% (inactive).
On to `COc1ccc(-c2cc(C(=O)NCCCN3CCOCC3)no2)cc1`, for which the inhibition is 3.9% (inactive).
For the molecule `Cc1ccc(S(=O)Cc2ccc(C(=O)N3CCN(C4CCCCC4)CC3)o2)cc1` (stereo not given), the inhibition is 1.16% (inactive).
